A number with no mark means an inactive call. Calls follow the shape of the dose curve; as a rule, active = well fitted inhibition curve with a large enough effect; inconclusive = small, poorly fitted or top-dose-only effect; inactive = flat fitted curve, though single readings scatter. *1 amine or outer side, *2 acyl side, *3 side chain or, on linkers, in order; H or OH if unused. Where a SMILES comes first, the peptide text is derived from it. [ ]: non-standard residue; d: D form. X13 = O=C(C(CC(O)CO)O[*:1])[*:2]; NMeV = CN[CH](C(=O)O)C(C)C; NMeA = CN[CH](C)C(=O)O; βAla = NCCC(=O)O
Tested on: Nanoluciferase (engineered Oplophorus gracilirostris luciferase)
Experiment: Primary Nanoluciferase (NLuc) qHTS assay for identification of artifact compounds. (AID 1845222);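 also: NLuc secreted into diluted conditioned medium of S16 cells; 0% = DMSO and -100% = no enzyme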
Conditions: NLuc-conditioned medium, Nano-Glo luminescence, 5 min; series mostly up to 54.1 µM; activity, negative = inhibition: at the top concentration
Procedure, shortened: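 qHTS format, against NLuc in S16 cell-conditioned medium. Nano-Glo substrate 1:100 was added after 15 min at room temperature. Luminescence was taken after a further 5 min.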

Structure (SMILES) | activity, negative = inhibition
O=[N+]([O-])c1cc(Cl)ccc1S(=O)(=O)N1CCN(Cc2ccccc2)CC1 | 3.06%
CCOC(=O)C1=C(N)Oc2ccc(Cl)cc2C1C(C#N)C(=O)OCC (stereo not given) | -21.9%
CCC(C)C1NC(=O)C2CCCN2C(=O)C(CC(O)CO)OC(=O)CCNC(=O)C(C)N(C)C(=O)C(C(C)C)N(C)C1=O (stereo not given) (cyclo([X13]PI[NMeV][NMeA][βAla]); configuration not given here) | -4.06% [at 25.7 µM]
CC1=CC(=O)CC(C)(C)C1/C=C/C(C)OC1OC(COC2OCC(O)C(O)C2O)C(O)C(O)C1O (stereo not given) | 3.21% [at 25.7 µM]
O=C(OCC1=CC(Cl)C(O)C(OC(=O)c2ccccc2)C1O)c1ccccc1 (stereo not given) | -2.75% [at 25.7 µM]
C[C@@H]1O[C@@H](OC2C(O[C@H]3[C@H](O[C@H]4CC[C@@]5(C)C(CC[C@]6(C)C5CC=C5C7CC(C)(C)CC(O)[C@]7(C)CC[C@]56C)C4(C)C)O[C@H](C(=O)O)[C@@H](O)[C@@H]3O)OC(CO)C(O)C2O)[C@H](O)[C@H](O)[C@H]1O (stereo not given in full) | 0% [at 11.6 µM]
O=C(/C=C/c1ccc(O)c(O)c1)O[C@H]1[C@H](OC2CCCCC2O)O[C@H](CO)[C@@H](O)[C@@H]1O (stereo not given in full) | -2.44% [at 25.7 µM]
COc1ccc([C@H]2OC[C@H]3[C@@H]2CO[C@@H]3c2ccc(O[C@@H]3O[C@H](CO)C(O)[C@H](O)[C@H]3O)c(OC)c2)cc1OC (stereo not given in full) | -6.3% [at 25.7 µM]
C=CCC/C=C/C#CCCCCCCCC[C@H]1C(=O)O[C@H](C)[C@@H]1O | -1.04%
COc1ccc(O[C@@H]2O[C@H](CO)[C@@H](O)[C@H](O)[C@H]2O)cc1OC | 0.926%
Cc1c(NC(=O)N2CCOCC2)ccc2c1c1ccccc1n2C(C)C | 0.698%
Nc1c(-c2ccccc2)nc(Cl)c2c(O)n[nH]c(=O)c12 | -15%
COc1cc(Cc2cnc(N)nc2N)c(C(C)C)cc1OC | -0.0406%
C=C1C[C@]23C[C@@]1(O)CC[C@H]2[C@@]12C=C[C@H](O)[C@@](C)(C(=O)O1)[C@H]2[C@@H]3C(=O)O | 0.49%
COc1cc2nc(=NC(=O)c3cccnc3)n3c(c2cc1OC)NCC3 | -0.117%
COC(=O)c1ccc(OC)cc1O[C@@H]1O[C@H](CO[C@@H]2OC[C@@H](O)[C@H](O)[C@H]2O)[C@@H](O)[C@H](O)[C@H]1O | 0% [at 25.7 µM]
CC1OC(O[C@H]2CC[C@@]3(C)C(CC[C@]4(C)C3CC=C3C5CC(C)(C)CC[C@]5(C(=O)OC5OC(CO)C(OC6OCC(OC7OCC(O)C(O)C7O)C(O)C6O)C(O)C5O)CC[C@]34C)C2(C)C)C(O)C(O)C1OC1OC(CO)C(O)C(OC2OC(CO)C(O)C(O)C2O)C1O (stereo not given in full) | 0.21% [at 11.6 µM]
C=C(C(=O)O)C1CC(OC(=O)CC(C)CC)C2(C)CCCC(=C)C2C1 (stereo not given) | -7.8%
CC[C@@H]1C(=O)O[C@]23C=C[C@@H]4C(C(=O)OC)=CO[C@H](O[C@@H]12)[C@@H]43 | -16.9%
CC1=CC(=O)CC(C)(C)C1CCC(C)O[C@@H]1O[C@H](CO)[C@@H](O)[C@H](O)[C@H]1O (stereo not given in full) | -0.929%
C[C@H]1CC[C@H]2[C@@H](C=C[C@@](C)(O)[C@]2(C)C(=O)CCO)C1 | 0.791%
O=C(OC(C(F)(F)F)C(F)(F)F)N1CCN(Cc2cccc(Oc3ccccc3)c2)CC1 | -4.85%
C[C@@H]1[C@H](O)[C@@H]2OC(=O)C3=C2[C@H](CCC3)[C@@]12C[C@@H](c1ccoc1)OC2=O | 0%
C=C1CCC2[C@@](C)(C(=O)O)CCC[C@@]2(C)[C@@H]1CCc1ccoc1 (stereo not given in full) | -3.6%
C[C@@H]1O[C@@H](O[C@H]2[C@H](O[C@H]3[C@H](O[C@H]4CC[C@@]5(C)C(CC[C@]6(C)C5CC=C5[C@@H]7CC(C)(C)C[C@@H](O)[C@]7(C)CC[C@]56C)[C@@]4(C)CO)O[C@H](C(=O)O)[C@@H](O)[C@@H]3O)O[C@H](CO)[C@H](O)[C@@H]2O)[C@H](O)[C@H](O)[C@H]1O (stereo not given in full) | 4.57% [at 11.6 µM]
C=C1[C@H]2CCC3[C@]4(C)CCC[C@@](C)(C(=O)O)C4CC[C@]3(C2)[C@H]1OC(C)=O (stereo not given in full) | -1.15%
C=C1CCC2C(C)(C)CCC[C@]2(C)[C@H]1CC/C(C)=C/C(=O)O (stereo not given in full) | 1.19%
CC[C@H](NC(=O)c1c(O)c(-c2ccccc2)nc2ccccc12)c1ccccc1 | -19.8%
Nc1nc(COC(=O)c2ccc([N+](=O)[O-])cc2)nc(Nc2ccccc2)n1 | -8.2%
COC(=O)C1=CO[C@@H](O[C@@H]2O[C@H](CO[C@@H]3O[C@H](CO)[C@@H](O)[C@H](O)[C@H]3O)[C@@H](O)[C@H](O)[C@H]2O)[C@@H]2C(CO)=CC[C@H]12 | 4.25% [at 25.7 µM]

Source: PubChem BioAssay (NCATS)
